Only a selection was taken, and hits are over-represented in it overall.
IDE exosite FP: exo-site inhibitors of human IDE, primary screen, biochemical, fluorescence anisotropy, probe displacement. 17,000 tested, 6.3% active. z-score at 20 µM. purified IDE, FL-6b probe fluorescence polarization; active compounds read low. Insulin-degrading enzyme (Homo sapiens), P14735. AID 1259349, 2017;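 active = z-score of -3 or lower, meaning strong loss of probe binding signal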;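 also: His-tagged human IDE residues 42-1019 made in E. coli with 30 nM FL-6b probe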
Numbers without * were called inactive.

SMILES | IDE exosite FP
C/C=C/c1ccc([C@H]2[C@@H](CO)N(C(=O)CN(C)C)[C@@H]2CNC(=O)CC)cc1 | 1.86
CC(C)NC(=O)N1CCCCN2[C@H](CO)[C@H](c3ccc(Br)cc3)[C@H]2C1 | 2.41
CCC(=O)Nc1ccc2c(c1)OC[C@@H](C)N(Cc1ccccc1)C[C@@H](C)[C@H](OC)CN(C)C2=O | 1.12
COc1ccccc1-c1ccc([C@H]2[C@H]3CN(C(=O)c4cccnc4)CCCCN3[C@H]2CO)cc1 | 0.567
N#Cc1ccc(-c2ccc([C@@H]3[C@H](CO)N4C(=O)CNC[C@@H]34)cc2)cc1 | -1.39
CCCNC(=O)N1CC(=O)N2[C@@H](CO)[C@H](c3ccc(C#Cc4cccc(OC)c4)cc3)[C@@H]2C1 | -2.76
CO[C@@H]1CN(C)C(=O)c2ccc(NC(=O)NC3CCCCC3)cc2OC[C@@H](C)N(CCc2ccccc2)C[C@H]1C | 0.868
O=C(Nc1ccccc1)N1CC(=O)N2[C@H](C1)[C@@H](c1ccc(C#Cc3cccnc3)cc1)[C@@H]2CO | 1.7
COc1ccccc1-c1ccc([C@@H]2[C@@H](C#N)N(C(=O)C3CC3)[C@@H]2CO)cc1 | -17*
Cc1cccc(-c2ccc([C@@H]3[C@H](CO)N4CCCCN(S(=O)(=O)c5cccc(C)c5)C[C@@H]34)cc2)c1 | -2.78
CCCC#Cc1cnc2c(c1)C(=O)N([C@@H](C)CO)C[C@H](C)[C@@H](CN(C)C(=O)Nc1cc(F)ccc1F)O2 | -0.316
COc1ccc(-c2ccc([C@H]3[C@@H](C#N)N(C(=O)NC(C)C)[C@@H]3CO)cc2)cc1 | -1.34
O=C(c1ccncc1)N1CC(=O)N2[C@H](CO)[C@@H](c3ccc(/C=C/c4ccccc4)cc3)[C@@H]2C1 | -1.02
C[C@H](CO)N1C[C@H](C)[C@H](CN(C)C(=O)Nc2ccccc2)Oc2ccc(NS(=O)(=O)c3ccc(F)cc3)cc2C1=O | 0.0793
C[C@@H]1CN([C@H](C)CO)C(=O)c2cc(N(C)C)ccc2O[C@@H](C)CCCCO[C@@H]1CN(C)C(=O)NC1CCCCC1 | 0.387
CCN(C[C@H]1[C@@H](c2ccc(-c3ccccc3F)cc2)[C@@H](CO)N1C(C)=O)C(C)=O | 4.22
COc1cccc(-c2ccc([C@@H]3[C@H](CO)N4C(=O)CN(C(=O)CN5CCOCC5)C[C@@H]34)cc2)c1 | -6.3*
COc1ccccc1-c1ccc([C@H]2[C@H](CO)N3CCCCN(C(=O)CN4CCOCC4)C[C@@H]23)cc1 | -3.22*
CN(C)CC(=O)N1[C@H](C#N)[C@H](c2ccccc2-c2cccc(C(=O)N(C)C)c2)[C@H]1CO | 2.09
O=C(c1cnccn1)N1CC(=O)N2[C@H](CO)[C@H](c3ccc(-c4cccc(F)c4)cc3)[C@@H]2C1 | -0.306
O=C(c1ccc2c(c1)OCO2)N1CC(=O)N2[C@H](C1)[C@H](c1ccc(-c3ccccc3)cc1)[C@@H]2CO | 3.5
C[C@@H](O)C#Cc1ccc([C@@H]2[C@H](CO)N3CCCCN(C(=O)c4ccc5c(c4)OCO5)C[C@@H]23)cc1 | 0.469
C[C@@H]1COCn2nncc2CC[C@H](Cc2ccc(-c3ccccc3)cc2)C(=O)N1 | -0.412
O=C(C1CCOCC1)N1CC(=O)N2[C@@H](CO)[C@@H](c3ccc(C#CCc4ccccc4)cc3)[C@@H]2C1 | -1.14
O=C(C1CCOCC1)N1[C@H](CO)[C@@H](c2ccccc2)C12CN(Cc1cccc(Cl)c1)C2 | -0.593
SMILES | IDE exosite FP
Cc1ccc(-c2ccc([C@@H]3[C@H](CO)N4CCCCN(Cc5cncnc5)C[C@@H]34)cc2)cc1 | 0.206
O=C(C1CCC1)N1CC(=O)N2[C@H](CO)[C@H](c3ccc(-c4cccnc4)cc3)[C@@H]2C1 | 1.39
C/C=C/c1ccc([C@@H]2[C@@H](CO)N3CCCCN(S(=O)(=O)c4cccc(C)c4)C[C@@H]23)cc1 | 3.52
CCS(=O)(=O)N1CC(=O)N2[C@H](C1)[C@@H](c1ccc(C#CCC3CCCC3)cc1)[C@@H]2CO | 1.18
COCC(=O)N1[C@H](C#N)[C@H](c2ccccc2C2=CCCCC2)[C@H]1CO | 0.887
COc1cccc(-c2ccc([C@H]3[C@@H](CO)N4C(=O)CN(C(=O)CN5CCOCC5)C[C@@H]34)cc2)c1 | -3.54*
CCS(=O)(=O)N1CCCCN2[C@H](CO)[C@@H](c3ccc(-c4cccc(C#N)c4)cc3)[C@@H]2C1 | 3.42
Cc1ccccc1-c1ccc([C@H]2[C@H](CO)N3C(=O)CN(C(=O)Cc4ccccn4)C[C@@H]23)cc1 | -13.9*
COc1ccc(-c2ccc([C@@H]3[C@@H](CO)N4C(=O)CN(Cc5ccc(F)cc5)C[C@H]34)cc2)cc1 | 2.89
O=C(c1cccnc1)N1CC(=O)N2[C@H](C1)[C@H](c1ccc(/C=C/c3ccccc3)cc1)[C@@H]2CO | -4.53*
O=C(Nc1cccc(F)c1)N1CC(=O)N2[C@H](CO)[C@H](c3ccc(C#CCC4CCCC4)cc3)[C@H]2C1 | 3.08
Cc1ccccc1-c1ccc([C@@H]2[C@H](CO)N3CCCCN(S(C)(=O)=O)C[C@@H]23)cc1 | -10.3*
N#C[C@@H]1[C@@H](c2ccc(/C=C/c3ccccc3)cc2)[C@@H](CO)N1C(=O)Cc1ccccn1 | -9.5*

Screening results deposited in PubChem by Broad Institute.
